{
  "source": "PubChem BioAssay (EPA / NIEHS)",
  "note": "Calls of active or inactive are those of the source. Rule for the calls: active = hit-call score of the fitted dose curve at least 0.9, where 1 is the maximum; inactive = score below 0.9.",
  "data": [
    {"read-out": "CFLAR gene, CFLAR (gene 8837)", "assay": "LTEA_HepaRG_CFLAR: Life Technologies and Expression Analysis (LTEA) Assay for CFLAR gene using HepaRG (AID 2283455)", "conditions": "mRNA level, 48 h; actives raise or lower the signal", "method": "LTEA_HepaRG is a cell based, multiplexed-readout assay that uses HepaRG, a human liver cell line, with measurements taken at 48 hours after chemical dosing on a 96-well plate.LTEA_HepaRG_CFLAR is one of 102 assay component(s) measured in the LTEA HepaRG cell culture assay. It is a marker of Cell proliferation, survival, death.Data from the assay component LTEA_HepaRG_CFLAR was analyzed into 1 endpoint. This assay endpoint, LTEA_HepaRG_CFLAR, was analyzed with bidirectional fitting relative to DMSO as the negative control and baseline of activity. Using a type of inducible reporter, measures of mRNA induction for gain or loss-of-signal activity can be used to understand regulation of transcription factor activity. To generalize the intended target to other relatable targets, this assay endpoint is annotated to the cell cycle intended target family, where the subfamily is Cell proliferation, survival, death.\nA total of 1060 chemcials from the ToxCast library were tested in eight-point concentration-response experiments. Cell culture and cytotoxicity assays were conducted at Thermo Fisher Scientific's Custom Services facility (Madison, WI). A single lot of human HepaRG cells (Thermo Fisher Scientific, Frederick, MD) was used for the cell culture experiments. 96-well format collagen type I coated plates of human HepaRG cells were prepared using established methods. Briefly, cryopreserved HepaRG cells were thawed, plated at a density of approximately 100,000 cells/well in HepaRG Thaw, Plate, and General Purpose media (HPRG770, Thermo Fisher Scientific), and incubated for 48 hours. 0.5% DMSO was selected as vehicle control to balance the requisite need of DMSO in HepaRG cultures to maintain differentiation (for example, baseline metabolism, proportions of hepatocytes vs. cholangiocytes), while enabling further hepatic receptor pathway activation (for example, PXR and CAR) in response to chemical exposure. 48 hours after plating, the culture medium was replaced with HepaRG Serum-Free Incudtion Media. Cells were exposed to each test chemical in duplicate and maintained in CO2 incubators for another 48 hours. Chemical plates were thawed to room temperature and 200x concentrations of treatment groups were prepared. 8-point conentration-reponse curves were made with the highest exposure at 100 uM, followed by half-log dilutions, all in 0.5% DMSO. Each test plate contained variouse controls, induction positive controls (1mM phenobarbital), cytotoxicity positive controls ([…] aflatoxin B1), vehicle controls (0.5% DMSO), and total lysis controls (0.5% DMSO). Cell morphology images were taken using an Essen IncuCyte FLR automated microscope, with six 96-well plates imaged in about 24 minutes. Images were captured and exported and JPEG files. Spent culture media was transfered to black-well plates for the LDH assay, and remaining media was sorted at -80 C for later use. Cells were treated with RLT buffer and frozen until shipped for gene expression analysis. Total RNA was isolated from the cell suspension in 75 uL of Buffer RLT (Qiagen, Germantown, MD 20874) by Quintiles/Expression Analysis (Durham, NC) using a custom isolation procedure. Total RNA from each plate well was transferred to a preamplification plate. Fluidigm's 96.96 Dynamic ArrayTM (Fluidigm, Amsterdam, the Netherlands) technology was used for gene expression analyses by quantitative reverse transcription polymerase chain reaction (qRT-PCR, performed by Quintiles/Expression Analysis, Durham, NC)89. Standard TaqManTM Assays (Applied Biosystems/ThermoFisher Scientific, Foster City, CA) were used to assess the expression of 93 genes selected based on their selectivity and sensitivity to important hepatic receptors known to be modulated by environmental chemicals; importance in human hepatocyte functionality; and hepatotoxicity. […]", "values": [
      {"smiles": "Cc1cnc(C2=NC(C)(C(C)C)C(=O)N2)c(C(=O)O)c1", "note": "(stereo not given)", "outcome": "inactive"},
      {"smiles": "CC(C)Nc1nc(Cl)nc(NC(C)C)n1", "outcome": "inactive"},
      {"smiles": "Nc1c(Cl)c(F)nc(OCC(=O)O)c1Cl", "outcome": "inactive"},
      {"smiles": "CC(C)C1(C)N=C(c2ncccc2C(=O)O)NC1=O", "note": "(stereo not given)", "outcome": "inactive"},
      {"smiles": "N#Cc1c(Cl)cccc1Cl", "outcome": "inactive"},
      {"smiles": "CCC(C)n1c(=O)[nH]c(C)c(Br)c1=O", "note": "(stereo not given)", "outcome": "inactive"},
      {"smiles": "CCCC(=NOCC)C1=C(O)CC(CC(C)SCC)CC1=O", "note": "(stereo not given)", "outcome": "inactive"},
      {"smiles": "CCOC(=O)C(C)OC(=O)c1cc(Oc2ccc(C(F)(F)F)cc2Cl)ccc1[N+](=O)[O-]", "note": "(stereo not given)", "outcome": "inactive"},
      {"smiles": "COCC(=O)N(c1c(C)cccc1C)C(C)C(=O)OC", "note": "(stereo not given)", "outcome": "inactive"},
      {"smiles": "CN=C=S", "outcome": "inactive"},
      {"smiles": "CC(C)=CC1C(C(=O)OCc2coc(Cc3ccccc3)c2)C1(C)C", "note": "(stereo not given)", "outcome": "inactive"},
      {"smiles": "CS(=O)(=O)c1cc(C(F)(F)F)ccc1C(=O)c1cnoc1C1CC1", "outcome": "inactive"},
      {"smiles": "O=C(Nc1ccccc1-c1ccc(Cl)cc1)c1cccnc1Cl", "outcome": "inactive"},
      {"smiles": "CC1(C)CCC(=Cc2ccc(Cl)cc2)C1(O)Cn1cncn1", "note": "(stereo not given)", "outcome": "inactive"},
      {"smiles": "COP(=S)(OC)SCn1nnc2ccccc2c1=O", "outcome": "inactive"},
      {"smiles": "CC1(C)CON(Cc2ccccc2Cl)C1=O", "outcome": "inactive"},
      {"smiles": "Cc1cc(C)nc(Nc2ccccc2)n1", "outcome": "inactive"},
      {"smiles": "Nc1cnn(-c2ccccc2)c(=O)c1Cl", "outcome": "inactive"},
      {"smiles": "Cn1c(-c2ccccc2)cc(-c2ccccc2)[n+]1C", "AC50": "82.3 µM (active)"},
      {"smiles": "CC(C)N1C(=O)N(c2ccccc2)CSC1=NC(C)(C)C", "outcome": "inactive"},
      {"smiles": "O=C1C2CC=CCC2C(=O)N1SC(Cl)(Cl)Cl", "note": "(stereo not given)", "outcome": "inactive"},
      {"smiles": "COc1cc(Cl)c(OC)cc1Cl", "outcome": "inactive"},
      {"smiles": "O=c1n(Cl)c(=O)n(Cl)c(=O)n1Cl", "outcome": "inactive"},
      {"smiles": "Clc1nc(Cl)nc(Nc2ccccc2Cl)n1", "outcome": "inactive"},
      {"smiles": "CC(C)NC(=O)N1CC(=O)N(c2cc(Cl)cc(Cl)c2)C1=O", "AC50": "20.2 µM (active)"},
      {"smiles": "C=CCOC(=O)C(C)(C)OC(=O)c1cc(-n2c(=O)cc(C(F)(F)F)n(C)c2=O)ccc1Cl", "outcome": "inactive"},
      {"smiles": "COP(=S)(OC)Oc1ccc([N+](=O)[O-])c(C)c1", "outcome": "inactive"},
      {"smiles": "CC1(C)C(C(=O)OC(C#N)c2cccc(Oc3ccccc3)c2)C1(C)C", "note": "(stereo not given)", "outcome": "inactive"},
      {"smiles": "O=P(O)(O)CCCl", "outcome": "inactive"},
      {"smiles": "CCOP(=O)(OCC)Oc1nc(Cl)c(Cl)cc1Cl", "outcome": "inactive"},
      {"smiles": "Clc1cccc(C(Cl)(Cl)Cl)n1", "outcome": "inactive"},
      {"smiles": "CNC(=O)N(C)c1nnc(C(C)(C)C)s1", "outcome": "inactive"},
      {"smiles": "COC(=O)N(C(=O)N1CO[C@@]2(C(=O)OC)Cc3cc(Cl)ccc3C2=N1)c1ccc(OC(F)(F)F)cc1", "AC50": "29.8 µM (active)"},
      {"smiles": "CC(C)Oc1cccc(NC(=O)c2ccccc2C(F)(F)F)c1", "outcome": "inactive"},
      {"smiles": "OC(c1ccc(Cl)cc1)(c1ccc(Cl)cc1)C(Cl)(Cl)Cl", "outcome": "inactive"},
      {"smiles": "COC(=O)c1c(C(F)F)nc(C(F)(F)F)c(C2=NCCS2)c1CC(C)C", "outcome": "inactive"},
      {"smiles": "CCCCC(O)(Cn1cncn1)c1ccc(Cl)cc1Cl", "note": "(stereo not given)", "AC50": "66.5 µM (active)"},
      {"smiles": "COc1ccc(-c2ccccc2)cc1NNC(=O)OC(C)C", "outcome": "inactive"},
      {"smiles": "COCC(C)N(C(=O)CCl)c1c(C)csc1C", "note": "(stereo not given)", "outcome": "inactive"},
      {"smiles": "CCNC(=O)NC(=O)C(C#N)=NOC", "outcome": "inactive"}
    ]}
  ]
}
